Reference: PubChem BioAssay (EPA / NIEHS)
Results filed as inconclusive are left out. A structure can be active in one record and inactive in another. Calls of active or inactive are those of the source. The calls were made as follows, unless noted: active = hit-call score of the fitted dose curve at least 0.9, where 1 is the maximum; inconclusive = response in the unintended direction; inactive = score below 0.9.

Assays:
[1] = target: Steroid hormone receptor ERR1 (Homo sapiens) (UniProt P11474); test: ATG_ERRa_TRANS: Attagene TRANS-FACTORIAL HepG2 Assay for human Estrogen-Related Receptor alpha (ERRa) (AID 2282971); details: HepG2 Attagene TRANS reporter, ERRa transactivation
Steroid hormone receptor ERR1 (Homo sapiens), sequence (P11474 whole entry, looked up, the tested form may be a part): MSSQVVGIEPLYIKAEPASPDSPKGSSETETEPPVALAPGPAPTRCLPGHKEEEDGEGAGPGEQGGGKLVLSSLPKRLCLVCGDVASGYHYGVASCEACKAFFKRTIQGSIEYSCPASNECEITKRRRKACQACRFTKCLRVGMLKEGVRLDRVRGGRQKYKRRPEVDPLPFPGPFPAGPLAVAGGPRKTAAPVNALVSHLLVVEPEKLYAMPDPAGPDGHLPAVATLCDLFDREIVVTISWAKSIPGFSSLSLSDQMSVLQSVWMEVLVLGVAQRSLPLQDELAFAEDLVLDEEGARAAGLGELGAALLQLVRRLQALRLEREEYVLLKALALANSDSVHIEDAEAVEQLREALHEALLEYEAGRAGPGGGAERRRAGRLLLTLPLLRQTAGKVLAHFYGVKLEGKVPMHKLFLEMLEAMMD
Procedure, shortened: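 HepG2 cells transiently transfected with multiplexed GAL4-UAS reporter units reading chimeric ERRa-Gal4 activity; 24 h compound exposure. Reporter mRNA measured by RT-PCR, 6-FAM labelling, HpaI digest and capillary electrophoresis; gain of signal fitted versus DMSO baseline.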

[2] = target: X-box-binding protein 1 (Homo sapiens) (UniProt P17861); test: ATG_Xbp1_CIS: Attagene CIS-FACTORIAL HepG2 Assay for human X-box Binding Protein 1 (XBP1) (AID 2282972; active = hit-call score of the fitted dose curve at least 0.9, where 1 is the maximum; inactive = score below 0.9); details: HepG2 XBP1 cis-element reporter, Attagene multiplex; actives raise or lower the signal
X-box-binding protein 1 (Homo sapiens), sequence (P17861 whole entry, looked up, the tested form may be a part): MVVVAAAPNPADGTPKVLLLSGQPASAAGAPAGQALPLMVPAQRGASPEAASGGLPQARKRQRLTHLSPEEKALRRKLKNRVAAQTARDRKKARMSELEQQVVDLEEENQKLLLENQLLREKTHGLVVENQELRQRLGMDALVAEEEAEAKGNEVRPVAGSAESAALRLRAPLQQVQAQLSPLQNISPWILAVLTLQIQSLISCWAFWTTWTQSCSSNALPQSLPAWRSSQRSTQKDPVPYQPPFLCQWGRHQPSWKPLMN
Procedure, shortened: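 Fluorescence-labelled cDNA fragments from reporter transcripts, separated by capillary electrophoresis, give the signal. Source: HepG2 cells transfected with promoter-driven reporter units, harvested 24 h post-dose. DMSO served as reference for bidirectional curve fitting.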

[3] = target: Estrogen-related receptor gamma (Homo sapiens) (UniProt P62508); test: ATG_ERRg_TRANS: Attagene TRANS-FACTORIAL HepG2 Assay for human Estrogen-Related Receptor gamma (ERRg) (AID 2282977); details: HepG2 Attagene TRANS reporter, ERRg transactivation;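 also: hits increase reporter signal over DMSO so potencies reflect activators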
Estrogen-related receptor gamma (Homo sapiens), sequence (P62508 whole entry, looked up, the tested form may be a part): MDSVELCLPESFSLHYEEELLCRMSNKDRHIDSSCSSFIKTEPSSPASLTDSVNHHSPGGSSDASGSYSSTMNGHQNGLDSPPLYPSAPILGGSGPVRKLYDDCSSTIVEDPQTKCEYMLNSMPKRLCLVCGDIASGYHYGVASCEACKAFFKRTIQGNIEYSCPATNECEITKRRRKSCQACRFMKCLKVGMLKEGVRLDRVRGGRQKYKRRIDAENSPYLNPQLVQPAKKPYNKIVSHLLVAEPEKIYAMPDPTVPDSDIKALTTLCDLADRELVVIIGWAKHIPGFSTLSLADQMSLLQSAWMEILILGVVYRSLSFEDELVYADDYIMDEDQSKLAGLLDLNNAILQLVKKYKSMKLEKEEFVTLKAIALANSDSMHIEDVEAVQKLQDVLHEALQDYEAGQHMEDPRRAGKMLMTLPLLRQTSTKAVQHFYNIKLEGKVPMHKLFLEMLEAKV
Procedure, shortened: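 Transfect HepG2 with multiple GAL4-UAS reporter transcription units; dose chemicals 24 h; isolate RNA, reverse-transcribe with oligo(dT), PCR-amplify, label with 6-FAM, digest with HpaI; size fragments by capillary electrophoresis. DMSO serves as negative control.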

[4] = target: Bile acid receptor (Homo sapiens) (UniProt Q96RI1); test: ATG_FXR_TRANS: Attagene TRANS-FACTORIAL HepG2 Assay for Farnesoid X Receptor (FXR) (AID 2282979); details: HepG2 Attagene TRANS FXR-GAL4 reporter transcription;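 also: hits raise reporter mRNA above DMSO so AC50 marks FXR activation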
Bile acid receptor (Homo sapiens), sequence (Q96RI1 whole entry, looked up, the tested form may be a part): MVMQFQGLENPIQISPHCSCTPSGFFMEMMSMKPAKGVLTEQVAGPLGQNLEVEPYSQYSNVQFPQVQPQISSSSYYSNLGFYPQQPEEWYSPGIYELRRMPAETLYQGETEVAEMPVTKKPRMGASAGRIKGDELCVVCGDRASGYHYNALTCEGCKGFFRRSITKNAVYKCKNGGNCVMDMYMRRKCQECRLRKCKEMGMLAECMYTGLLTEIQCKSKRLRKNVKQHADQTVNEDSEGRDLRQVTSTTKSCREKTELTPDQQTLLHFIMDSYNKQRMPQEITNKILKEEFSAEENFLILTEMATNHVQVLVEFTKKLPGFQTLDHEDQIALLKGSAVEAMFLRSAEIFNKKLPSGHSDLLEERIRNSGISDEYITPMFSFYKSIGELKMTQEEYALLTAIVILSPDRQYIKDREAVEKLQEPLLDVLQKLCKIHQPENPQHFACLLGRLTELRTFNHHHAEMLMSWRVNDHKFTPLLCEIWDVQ
Procedure, shortened: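 HepG2 cells transiently transfected with reporter constructs in which a chimeric FXR-GAL4 protein drives a GAL4-UAS reporter; 24 h compound exposure. Reporter mRNA measured by RT-PCR, FAM labelling, HpaI digestion and capillary electrophoresis; gain-of-signal versus DMSO.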

[5] = target: Oxysterols receptor LXR-alpha (Homo sapiens) (UniProt Q13133); test: ATG_LXRa_TRANS: Attagene TRANS-FACTORIAL HepG2 Assay for human Liver X Receptor alpha (LXRa) (AID 2282980); details: HepG2 Attagene TRANS reporter, LXRa transactivation
Oxysterols receptor LXR-alpha (Homo sapiens), sequence (Q13133 whole entry, looked up, the tested form may be a part): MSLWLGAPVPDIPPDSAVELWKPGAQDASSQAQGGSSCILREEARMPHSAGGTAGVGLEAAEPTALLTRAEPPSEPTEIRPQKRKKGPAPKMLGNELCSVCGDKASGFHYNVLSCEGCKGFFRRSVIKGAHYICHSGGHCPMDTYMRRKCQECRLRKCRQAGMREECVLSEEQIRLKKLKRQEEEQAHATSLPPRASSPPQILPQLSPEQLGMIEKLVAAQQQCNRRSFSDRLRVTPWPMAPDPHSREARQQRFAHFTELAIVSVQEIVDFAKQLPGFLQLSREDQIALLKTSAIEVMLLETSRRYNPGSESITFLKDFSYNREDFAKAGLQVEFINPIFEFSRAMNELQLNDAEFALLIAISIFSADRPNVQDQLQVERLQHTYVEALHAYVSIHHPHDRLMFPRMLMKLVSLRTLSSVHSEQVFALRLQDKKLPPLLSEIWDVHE
Procedure, shortened: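 HepG2 cells were transiently transfected with multiplexed reporter units driven by chimeric LXRa–GAL4 fusion proteins, then dosed for 24 h. Reporter mRNA was quantified by RT-PCR, fluorescent labelling and capillary electrophoresis; gain of signal fitted against DMSO baseline.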

[6] = target: Oxysterols receptor LXR-beta (Homo sapiens) (UniProt P55055); test: ATG_LXRb_TRANS: Attagene TRANS-FACTORIAL HepG2 Assay for human Liver X Receptor beta (LXRb) (AID 2282981); details: HepG2 Attagene TRANS GAL4-LXRb reporter, mRNA
Oxysterols receptor LXR-beta (Homo sapiens), sequence (P55055 whole entry, looked up, the tested form may be a part): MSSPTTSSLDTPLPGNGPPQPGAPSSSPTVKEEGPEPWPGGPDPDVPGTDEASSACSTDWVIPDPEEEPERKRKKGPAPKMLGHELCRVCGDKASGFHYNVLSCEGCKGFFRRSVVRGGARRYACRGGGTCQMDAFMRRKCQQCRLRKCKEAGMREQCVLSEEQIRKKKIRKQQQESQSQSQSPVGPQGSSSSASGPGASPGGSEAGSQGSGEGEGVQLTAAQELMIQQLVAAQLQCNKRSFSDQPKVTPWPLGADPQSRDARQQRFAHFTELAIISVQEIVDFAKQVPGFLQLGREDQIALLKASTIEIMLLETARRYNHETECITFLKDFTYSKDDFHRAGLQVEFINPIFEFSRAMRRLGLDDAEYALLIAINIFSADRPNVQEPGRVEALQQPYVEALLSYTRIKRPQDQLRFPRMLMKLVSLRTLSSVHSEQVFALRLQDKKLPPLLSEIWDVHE
Procedure, shortened: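 HepG2 cells transiently transfected with GAL4-UAS reporter units for chimeric NR-Gal4 proteins, dosed for 24 h. Reporter transcripts measured by RT-PCR and capillary electrophoresis; gain-of-signal fitting relative to DMSO.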

[7] = target: Hepatocyte nuclear factor 4-alpha (Homo sapiens) (UniProt P41235); test: ATG_HNF4a_TRANS: Attagene TRANS-FACTORIAL HepG2 Assay for human Hepatocyte Nuclear Factor 4 alpha (HNF4a) (AID 2282982); details: HepG2 HNF4a transactivation reporter, mRNA readout
Hepatocyte nuclear factor 4-alpha (Homo sapiens), sequence (P41235 whole entry, looked up, the tested form may be a part): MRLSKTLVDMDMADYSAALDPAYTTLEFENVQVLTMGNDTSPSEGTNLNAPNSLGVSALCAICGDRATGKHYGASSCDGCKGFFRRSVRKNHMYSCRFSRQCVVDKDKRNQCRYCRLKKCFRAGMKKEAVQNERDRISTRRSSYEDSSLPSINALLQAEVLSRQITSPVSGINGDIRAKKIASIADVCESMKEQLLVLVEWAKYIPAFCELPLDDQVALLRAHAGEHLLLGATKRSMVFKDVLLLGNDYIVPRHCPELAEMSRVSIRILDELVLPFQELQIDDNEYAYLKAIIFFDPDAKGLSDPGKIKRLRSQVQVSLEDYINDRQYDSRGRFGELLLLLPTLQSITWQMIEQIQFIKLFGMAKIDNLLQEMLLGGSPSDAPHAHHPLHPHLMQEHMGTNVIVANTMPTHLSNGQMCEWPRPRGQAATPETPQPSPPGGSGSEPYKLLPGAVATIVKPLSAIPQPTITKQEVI
Procedure, shortened: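 HepG2 cells transiently transfected with HNF4a-Gal4 chimera and GAL4-UAS reporter units, dosed for 24 h. Reporter mRNA measured by RT-PCR, fluorescent primer extension and capillary electrophoresis; gain-of-signal fitted relative to DMSO.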

[8] = ATG_GAL4_TRANS: Attagene TRANS-FACTORIAL HepG2 Assay for GAL4 (Internal Marker) (AID 2282976); details: HepG2 Attagene TRANS GAL4 internal marker reporter
Procedure, shortened: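 HepG2 cells transiently transfected with multiplexed GAL4-UAS reporter constructs were dosed for 24 h. Reporter mRNA was measured by RT-PCR, 6-FAM primer extension, HpaI digestion and capillary electrophoresis, and gain of signal was fitted relative to DMSO.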

[9] = target: Glucocorticoid receptor (Homo sapiens) (UniProt P04150); test: ATG_GR_TRANS: Attagene TRANS-FACTORIAL HepG2 Assay for human Glucocorticoid Receptor (GR) (AID 2282978); details: HepG2 Attagene TRANS GR reporter, mRNA transcription;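 also: activators score as hits since higher reporter transcript over DMSO is fitted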
Glucocorticoid receptor (Homo sapiens), sequence (P04150 whole entry, looked up, the tested form may be a part): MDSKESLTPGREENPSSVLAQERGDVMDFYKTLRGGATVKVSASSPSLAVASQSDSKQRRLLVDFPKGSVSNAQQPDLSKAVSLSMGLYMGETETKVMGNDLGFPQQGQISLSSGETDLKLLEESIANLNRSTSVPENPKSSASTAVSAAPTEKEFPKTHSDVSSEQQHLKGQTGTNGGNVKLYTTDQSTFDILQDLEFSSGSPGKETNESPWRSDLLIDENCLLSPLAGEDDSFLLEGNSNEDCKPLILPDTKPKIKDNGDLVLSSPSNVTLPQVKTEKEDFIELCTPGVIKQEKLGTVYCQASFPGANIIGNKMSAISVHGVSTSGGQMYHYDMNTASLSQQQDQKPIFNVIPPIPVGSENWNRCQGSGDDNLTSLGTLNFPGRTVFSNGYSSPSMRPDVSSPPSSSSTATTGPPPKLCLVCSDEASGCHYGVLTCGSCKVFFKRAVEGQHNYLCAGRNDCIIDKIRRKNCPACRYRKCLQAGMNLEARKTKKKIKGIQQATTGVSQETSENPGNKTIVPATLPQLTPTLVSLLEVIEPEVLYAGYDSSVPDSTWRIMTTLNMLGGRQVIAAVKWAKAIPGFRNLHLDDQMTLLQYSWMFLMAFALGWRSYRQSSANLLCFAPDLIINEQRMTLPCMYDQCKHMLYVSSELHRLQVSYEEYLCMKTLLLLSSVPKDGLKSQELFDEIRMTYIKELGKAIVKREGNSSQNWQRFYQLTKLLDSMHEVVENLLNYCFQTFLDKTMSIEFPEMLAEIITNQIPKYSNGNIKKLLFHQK
Procedure, shortened: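 Exogenous NR-GAL4 fusion activity was assessed through induced GAL4-UAS reporter transcripts in transfected human HepG2 cells, quantified after 24 h by RT-PCR and fluorescent capillary electrophoresis with DMSO as baseline.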

[10] = ATG_M_19_TRANS: Attagene TRANS-FACTORIAL HepG2 Assay for M19 Transcription Factor (Internal Marker) (AID 2282974); details: HepG2 Attagene TRANS-FACTORIAL M19 internal marker reporter
Procedure, shortened: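 Using RT-PCR and capillary electrophoresis, reporter mRNA from transiently transfected human HepG2 cells was quantified following 24 h exposure; activity was fitted in the positive direction against DMSO.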

Measured: AC50

O=C(O)C(F)(F)C(F)(F)C(F)(F)C(F)(F)C(F)(F)C(F)(F)C(F)(F)C(F)(F)C(F)(F)C(F)(F)F
inactive: [1] | [2] | [3] | [4] | [5] | [6] | [7]
active: [2] 26.7 µM | [5] 57.2 µM

ClCCBr
inactive: [1] | [2] | [8] | [3] | [5]

Cn1sc(Cl)cc1=O
inactive: [2] | [8]

COS(=O)(=O)c1ccc(C)cc1
inactive: [2] | [8] | [9] | [5] | [7]

ClC1=C(Cl)[C@]2(Cl)[C@H]3[C@H]([C@H]4C=C[C@H]3C4)[C@@]1(Cl)C2(Cl)Cl
inactive: [2] | [10]

CC(C)c1cccc(C(C)C)c1O
inactive: [2] | [10] | [6]

CCOP(=S)(OCC)Oc1ccc(S(C)=O)cc1 (centres undefined)
inactive: [2] | [10] | [3] | [5] | [6]

C=CC(=O)OCCCCCC(C)C
inactive: [2] | [10] | [8] | [7]

CCC(=O)c1ccccc1
inactive: [2] | [8]

ClC1(Cl)C2(Cl)C3(Cl)C4(Cl)C(Cl)(Cl)C5(Cl)C3(Cl)C1(Cl)C5(Cl)C24Cl (centres undefined)
inactive: [2] | [8] | [3] | [6]

Oc1c(I)cc(I)cc1I
inactive: [10] | [8] | [3] | [7]
active: [2] 33.6 µM

ClCC(Cl)CCl
inactive: [2] | [10] | [8] | [3] | [5]

CCOP(=S)(OCC)SCSP(=S)(OCC)OCC
active: [5] 7.73 µM | [6] 18.9 µM
inactive: [2] | [10] | [9] | [7]

C[C@@H](Oc1ccc(Cl)cc1Cl)C(=O)O
inactive: [2] | [10] | [8] | [7]

CC(=O)C(Cl)C(=O)N(C)C (centres undefined)
inactive: [2] | [10] | [5] | [6] | [7]

COC(=O)c1sccc1S(=O)(=O)NC(=O)Nc1nc(C)nc(OC)n1
inactive: [2] | [10] | [5] | [6]

COP(=O)(OC)O/C(=C\Cl)c1cc(Cl)c(Cl)cc1Cl
inactive: [2] | [10] | [3]

Nc1ncc([N+](=O)[O-])s1
inactive: [2] | [8] | [3] | [9] | [6]

O=C(Nc1ccc2[nH]ccc2c1)c1cc2cc(F)ccc2n1Cc1cccc(F)c1
active: [2] 14.1 µM
inactive: [10] | [8] | [3] | [7]

CC(=O)OC(c1ccccc1)C(Cl)(Cl)Cl (centres undefined)
inactive: [2] | [10] | [6]

CC(C)(C)c1cc(O)ccc1O
active: [2] 109 µM

CCCCCCCCSC(=O)Oc1cc(Cl)nnc1-c1ccccc1
inactive: [2] | [8]

CC(C)(OO)c1ccccc1
inactive: [2] | [10] | [8] | [9]

C[C@]12CC[C@H](O)CC1=CC[C@@H]1[C@@H]2CC[C@]2(C)C(=O)CC[C@@H]12
inactive: [2] | [10] | [8] | [6]

CC12CC1(C)C(=O)N(c1cc(Cl)cc(Cl)c1)C2=O (centres undefined)
inactive: [2] | [10] | [8] | [5] | [6] | [7]

Fc1ccc(C2(Cn3cncn3)OC2c2ccccc2Cl)cc1 (centres undefined)
inactive: [2] | [10] | [9] | [4] | [5]

CC(=[OH+])/C=C(/C)[O-].CC(=[OH+])/C=C(/C)[O-].CC(=[OH+])/C=C(/C)[O-].[Fe]
inactive: [2] | [10] | [8] | [5] | [6] | [7]

O=C(Cl)c1ccc(Cl)cc1
inactive: [2] | [8] | [9] | [4] | [5] | [6]

Cc1ccc2ccccc2c1C
inactive: [2] | [10] | [6]

Oc1ccc(-c2ccccc2)cc1
active: [2] 69.4 µM

CNC(=O)O/N=C/C(C)(C)S(C)=O (centres undefined)
inactive: [2] | [8] | [9] | [6]

CCCCP(CCCC)CCCC
inactive: [2] | [10] | [8] | [5] | [6] | [7]

O=S(=O)(c1ccc(Cl)cc1)c1ccc(Cl)cc1
inactive: [2] | [8] | [3] | [5] | [6]

O=C(CCl)CCl
active: [2] 48.1 µM

O=P(O)(O)CN(CP(=O)(O)O)CP(=O)(O)O
inactive: [2] | [10] | [8] | [6] | [7]

Cc1ccccc1N
inactive: [2] | [10] | [8] | [6] | [7]

CC(C)(c1ccccc1)c1ccc(O)c(C(C)(C)c2ccccc2)c1
active: [2] 10.1 µM
inactive: [10] | [4] | [5]

C=CC(=O)N(C)C
inactive: [2] | [8] | [3] | [5] | [6]

CC(=[OH+])/C=C(/C)[O-].CC(=[OH+])/C=C(/C)[O-].CC(=[OH+])/C=C(/C)[O-].[Al]
inactive: [2] | [10] | [8] | [6] | [7]
